Bioassay records (PubChem)
This is a sample that favours compounds with a hit; in the whole collection about 2% have one here.
GalR3 antag – antagonists of human GalR3. O60755. AID 651719. inhibition, % at 3 µM. hit rate 0.44% among 360,000. HEK293 GalR3-CNG cAMP membrane potential fluorescence; galR3 body fused to GalR1 C-terminus;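 active = inhibition above the screen-wide average plus 3 SD, cut at about 13% in these data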;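 note: forskolin and galanin both at EC90 stimulate the cells; cAMP rise reported by CNG channel membrane potential dye signal; 0% = forskolin plus galanin with DMSO and 100% = forskolin alone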
Target sequence (O60755 1-299 limits assumed): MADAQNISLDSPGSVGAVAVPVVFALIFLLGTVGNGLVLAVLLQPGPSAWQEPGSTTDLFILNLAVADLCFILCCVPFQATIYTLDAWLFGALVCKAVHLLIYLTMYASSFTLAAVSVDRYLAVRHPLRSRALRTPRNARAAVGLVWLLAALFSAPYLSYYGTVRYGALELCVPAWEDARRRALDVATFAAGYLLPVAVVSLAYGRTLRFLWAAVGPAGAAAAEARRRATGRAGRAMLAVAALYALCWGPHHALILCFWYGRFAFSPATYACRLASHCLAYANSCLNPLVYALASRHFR
697 NFkB inh – inhibitors of the PMA/ionomycin-induced NF-kB reporter in 697 B cells; 697 B-cell NF-kB luciferase reporter, 16 h; inhibition, % at 4 µM; hit rate 0.33% among 330,000; AID 435022; in the data active = inhibition above about 35%
Gli-Sufu block – Gli-Sufu pathway antagonism; Sufu-KO-LIGHT fibroblasts, Gli luciferase reporter luminescence; inhibition, % at 5 µM; hit rate 0.74% among 340,000; AID 588413;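 active = inhibition above about 55%, limit read from the data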;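 note: 0% = DMSO-treated cells and 100% = wells with medium but no cells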
Jurkat NFkB inh – inhibitors of the PMA/ionomycin-induced NF-kB reporter in Jurkat cells; hit rate 0.53% among 330,000; AID 435003; inhibition, % at 4 µM; PMA/ionomycin-induced NF-kB luciferase reporter, luminescence; in the data active = inhibition above about 50%
COUP-TFII inh – blocks human COUP-TFII nuclear receptor | P24468 | HEK293T NGFI-A luciferase reporter, luminescence | inhibition, % at 8.6 µM | hit rate 0.7% among 370,000;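 active = inhibition above a per-plate cutoff, mean inhibition of test wells between control levels plus 3 SD, cut at about 38% in these data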;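 note: cells cotransfected with COUP-TFII expression vector driving the NGFI-A reporter; 0% = median of COUP-TF2 test wells and 100% = reporter-only cells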
Target sequence (P24468 whole entry, looked up): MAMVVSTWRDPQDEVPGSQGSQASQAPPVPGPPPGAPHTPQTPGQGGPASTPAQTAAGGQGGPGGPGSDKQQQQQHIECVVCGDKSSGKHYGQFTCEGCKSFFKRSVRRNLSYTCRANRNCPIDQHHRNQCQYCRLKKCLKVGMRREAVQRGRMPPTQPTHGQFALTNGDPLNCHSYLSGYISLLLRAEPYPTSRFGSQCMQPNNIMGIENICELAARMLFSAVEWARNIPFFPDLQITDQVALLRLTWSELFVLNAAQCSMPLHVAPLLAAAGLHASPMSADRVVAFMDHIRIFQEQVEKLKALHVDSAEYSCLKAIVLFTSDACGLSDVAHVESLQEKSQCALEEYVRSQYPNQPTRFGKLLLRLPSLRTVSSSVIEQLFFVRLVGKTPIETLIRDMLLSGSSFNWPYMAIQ
VP16 Luc counter – counter-screen for COUP-TFII antagonists: inhibitors of VP16. shares compounds with COUP-TFII inh. HEK293 Gal4-VP16 luciferase reporter, luminescence. inhibition, % at 8.5 µM. hit rate 25% among 2,500; in the data active = inhibition above about 13%
COUP-TFII conf – confirmation of human COUP-TFII (NR2F2) inhibitors. shares compounds with COUP-TFII inh. HEK293 NGFI-A luciferase reporter, luminescence. inhibition, % at 8.5 µM. hit rate 45% among 2,500;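 active = mean inhibition over three repeats above a set limit taken from the earlier primary screen, cut at about 38% in these data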;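 note: 100% = cells given the luciferase reporter alone without the COUP-TF2 vector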
The depositor's hits bear a star; / = not tested or not shown.

SMILES | GalR3 antag | 697 NFkB inh | Gli-Sufu block | Jurkat NFkB inh | COUP-TFII inh | VP16 Luc counter | COUP-TFII conf
NCCCCCc1nnc(SCc2ccccc2Cl)o1 | -4.0 | 26.9 | 21.3 | 4.5 | 55.5* | 41.8* | 30.9
CO[C@H]([C@H](C)/C=C/N(C)C=O)[C@@H](C)C(=O)CC[C@H](C)[C@H](O)[C@H](C)[C@H]1OC(=O)/C=C/C(C)=C/C[C@H](O)C[C@@H]2C=CC[C@@H](C[C@H](OC)C(C)(O)[C@@H](OC)C[C@@H](OC)[C@@H]1C)O2 (stereo not given in full) | / | / | / | / | -25.6 | / | /
CO[C@H]([C@H](C)/C=C/N(C)C=O)[C@@H](C)C(O)CC[C@H](C)[C@H](O)[C@H](C)[C@H]1OC(=O)/C=C/C(C)=C/C[C@H](O)C[C@@H]2C=CC[C@@H](C[C@H](OC)[C@@]3(CO3)[C@@H](OC)C[C@@H](OC)[C@@H]1C)O2 (stereo not given in full) | / | / | / | / | -8.5 | / | /
COc1ccc(S(=O)(=O)N2CCN(CCOc3ccc(Br)cc3)CC2)cc1OC | -5.2 | -25.3 | 6.1 | 16.1 | 60.4* | -13.3 | 27.1
COC(=O)[C@]12C[C@H](CC(=O)NCc3ccc(C)o3)C(=O)N(Cc3ccc4c(c3)OCO4)C1=C[C@H](C(C)C)O[C@@H]2C1CC1 | / | / | / | / | -11.1 | / | /
CN(CCO)c1nc(N)c2c(N)nc3c(c2c1C#N)CC(=O)N3C1CCCC1 | / | -29.7 | / | 15.8 | / | / | /
Cc1sc2ncnc(NCC(c3ccccc3)N(C)C)c2c1C (stereo not given) | -7.2 | -0.4 | 7.8 | 6.9 | 5.1 | / | /
CCC[C@H]1[C@@H](NC(=O)C(c2ccccc2)c2ccccc2)CC[C@@]23CCCN2C(=O)CCC[C@@H]13 | / | / | / | / | 13.8 | / | /
Cc1ccc2c(c1)N(CCCC(=O)NCc1ccc(F)cc1)C(=O)CO2 | / | / | / | / | -2.1 | / | /
COc1cc(-c2cnc3c(NC=O)cc(-c4cccc(C(F)(F)F)c4)cn23)cc(OC)c1OC | -3.0 | / | / | / | 40.6* | 1.8 | 27.1
CN(C)c1ccc(/C=C/c2nc3ccccc3s2)cc1 | -4.6 | -187.8 | 21.7 | -33.9 | 68.6* | 51.6* | 81.8*
Cc1ccc(NC(=O)c2ccccc2NS(=O)(=O)c2ccc(F)cc2)cc1S(=O)(=O)N1CCCCC1 | -3.8 | -21.2 | 42.5 | -9.1 | 37.6* | -9.2 | 13.2
O=C(c1ccco1)N1CCN(c2ncnc3c2[nH]c2ccc(Br)cc23)CC1 | -3.9 | / | -5.7 | / | 10.2 | / | /
COC(=O)[C@]12C[C@H](CC(=O)NCC34CC5CC(CC(C5)C3)C4)C(=O)N(CCc3ccc(OC)c(OC)c3)C1=C[C@H](COCc1ccccc1)O[C@@H]2C | / | / | / | / | -11.2 | / | /
COc1ccc(N2CCN(C(=O)c3cccc(S(=O)(=O)N4CCc5ccccc54)c3)CC2)cc1 | -7.2 | 7.1 | 13.0 | -5.7 | 3.8 | / | /
CCOc1ccc(NS(=O)(=O)c2ccc(NC(=S)NC(C)=O)cc2)cc1 | -5.7 | -5.1 | 12.2 | 10.9 | 4.5 | / | /
COCCC(=O)N1CCc2ccc(NC(=O)c3ccc(C(F)(F)F)cc3)cc2C1 | -2.0 | -58.2 | -7.2 | 24.2 | 37.8* | -20.1 | 0.4
CCCCC(=O)c1ccc(O)cc1O | 2.4 | -12.8 | -3.3 | -10.7 | 102.5* | -10.4 | 3.5
C=C1C(=O)C23C(O)C1CCC2C12CCCC(C)(COC(C)=O)C1C(O)C3(O)OC2 (stereo not given) | 1.0 | / | 15.9 | / | 48.3* | 76.8* | 51.9*
COc1cccc(-c2nc(-c3ccc(NC(=O)c4cccnc4)cc3)no2)c1 | 1.8 | -72.2 | -18.8 | -26.2 | 2.5 | / | /
O=S1(=O)c2ccc(N3CC[C@@H](O)C3)cc2OCCCN1C1CC1 | / | / | / | / | -8.9 | / | /
COc1ccc(CCNC(=O)C(C)n2nc(C)c3c(C)n(-c4ccc(C)cc4)nc3c2=O)c(OC)c1 (stereo not given) | -9.5 | -16.5 | -10.4 | 25.5 | 61.2* | 4.0 | 61.8*
CC(=NNc1ccc2ccccc2n1)c1ccccn1 | -8.9 | / | / | / | 58.8* | 33.6* | 73.7*
O=C(Nc1nc2cc3c(cc2s1)OCCO3)c1cccc(N2C(=O)CCC2=O)c1 | / | -39.6 | -48.1 | -2.3 | -23.7 | / | /
CN1CCCN(S(=O)(=O)c2ccc3c(c2)n(C)c(=O)c(=O)n3C)CC1 | / | / | / | / | -14.5 | / | /
SMILES | GalR3 antag | 697 NFkB inh | Gli-Sufu block | Jurkat NFkB inh | COUP-TFII inh | VP16 Luc counter | COUP-TFII conf
C=CCn1c(SCC(=O)Nc2sccc2C(N)=O)nc2ccc(Cl)cc2c1=O | -7.1 | -24.6 | 9.2 | 18.0 | 12.3 | / | /
C=CCN1C(=O)[C@@H](CC(=O)N2CCN(C(=O)OCC)CC2)[C@]2(C(=O)OC)CCCCC=C12 | / | / | / | / | -1.6 | / | /
COc1ccc(CNC(=O)c2cccc3c(-c4cnn(C)c4)coc23)cc1OC | -8.0 | / | / | / | 62.2* | -3.8 | 39.9*
O=C1CCCCC1Sc1nnc(-c2ccc3c(c2)OCO3)o1 (stereo not given) | -7.6 | 9.1 | -2.5 | -122.8 | 64.2* | 21.7* | 58.8*
COc1ccc(-c2csc(NC(=O)COc3ccc(N(C)S(=O)(=O)c4ccc(C)cc4)cc3)n2)cc1 | 1.4 | -12.7 | 49.5 | -3.8 | 40.3* | -13.8 | 24.7
COC(=O)c1ccc2nc(NC(=O)C(C)C)sc2c1 | -5.7 | -128.6 | -49.3 | -70.3 | -39.7 | / | /
C[n+]1cc(-c2ccccc2)n2c1CCCCC2 | / | -0.4 | 19.6 | 10.2 | / | / | /
CC(C)CNC(=O)OCc1cn(Cc2cccc(Cl)c2)nn1 | / | / | / | / | -20.3 | / | /
COc1cc(NC(=O)c2cccc3c(-c4cccnc4)coc23)cc(OC)c1OC | -5.2 | / | / | / | 52.0* | 7.0 | 33.0
Nc1cc(S(=O)(=O)N2CCCCC2)ccc1N1CCOCC1 | 2.6 | -2.5 | -2.5 | 5.7 | 15.2 | / | /
COc1ccc(N2CCN(S(=O)(=O)c3ccc4c(c3)NC(=O)C(C)S4)CC2)cc1 (stereo not given) | 11.6 | -25.5 | -5.4 | 11.6 | 41.6* | -7.8 | 10.9
Cc1ccc(C(=O)Nc2ccncc2)cc1S(=O)(=O)N1CCCCC1 | -8.2 | / | / | / | 47.5* | -2.9 | 2.8
Cc1ccccc1-n1ncc2c(SCC(=O)NC3CCCC3)ncnc21 | -8.8 | -20.3 | 21.5 | 12.5 | 46.3* | -5.6 | 24.4
CCCCCCCCN1C(=O)[C@@H](CC(=O)NCc2ccccc2)C[C@@]2(C(=O)OC)C1=C[C@H](C(C)C)O[C@@H]2C1CC1 | / | / | / | / | 11.9 | / | /
CCS(=O)(=O)c1ncc(Cl)c(C(=O)Nc2ccc(S(=O)(=O)N3CCC(C)CC3)cc2)n1 | -10.4 | -122.7 | 20.9 | 30.0 | 48.3* | 76.3* | 62.9*
COC(=O)[C@H](C(C)C)N(Cc1cn(CC2CCCCC2)nn1)S(=O)(=O)c1ccc(F)cc1Br | / | / | / | / | 3.9 | / | /
C=CCOc1ccc(CN(C)C(=O)c2ccc(CNS(=O)(=O)c3ccc(C)c(C)c3)cc2)cc1 | -5.3 | -21.5 | 14.6 | 4.0 | 41.0* | 0.1 | 28.6
COCC(=O)N(Cc1ccccc1)c1ccccc1C(=O)Nc1cc(OC)ccc1OC | / | / | / | / | -4.3 | / | /
CCC(C(=O)OCC(=O)c1c(N)n(CC(C)C)c(=O)n(C)c1=O)c1ccccc1 (stereo not given) | 0.9 | -33.0 | 46.9 | 25.7 | 2.3 | / | /
COc1ccc(-c2nnc(SCC(=O)Nc3ccc4cn[nH]c4c3)n2Cc2ccco2)cc1 | / | / | / | / | 4.8 | / | /
COc1ccc(CCN2C(=O)CSC2c2ccc(OC)c(OC)c2)cc1OC (stereo not given) | -3.8 | -18.9 | 23.4 | -3.9 | 0.2 | / | /
Cc1cc(C(F)(F)F)n(-c2nc(C(=O)NN)cs2)n1 | 2.8 | 5.3 | 14.3 | 14.6 | 37.4* | -5.7 | -4.1
O=C(Nc1ccc(N2CCOCC2)nc1)c1ccc(C(F)(F)F)cc1 | 4.5 | -10.4 | 1.5 | 18.6 | 48.7* | 9.8 | 34.7
COc1cccc(C(=O)NCCN2C(=O)C3C4C=CC(C4)C3C2=O)c1 (stereo not given) | / | / | / | / | -11.1 | / | /
